In all, about 320,000 compounds went through this assay and about 1,100 (0.34%) were called active. This is one part of a sample in which actives are shown more often than they occur.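 How the source made its calls: active means GFP response vs DMSO above a set limit, about the screen mean plus 3 SD (cut at about 150% in these data); inconclusive means under 70 cell events counted for the yeast strain; inactive means the rest.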
Experiment: modulators of LAP4-GFP expression in yeast, primary screen, S. cerevisiae, multiplex flow cytometry, MLPCN library (AID 2023)
Conditions: 3 h, at 10 µM, hits give high values, median GFP as percent of DMSO wells

GFP response vs DMSO, inactive:
CC(C)=NN1C(=O)c2ccccc2NC1(C)C 103%
CCCCCCSc1ccc([C@@H]2[C@@H]3C(=O)N(CC)C(=O)[C@@H]3[C@]3(C(=O)OC)CCCCN23)cc1OC 90.1%
COc1cnc(-c2ccccn2)nc1Oc1ccc(C(C)(C)C)cc1 107%
Oc1cccc(/C=N/Nc2ccc(Cl)nn2)c1O 89.6%
COc1cccc(C(=O)Nc2nc3ccc(S(C)(=O)=O)cc3s2)c1 103%
COc1ccc(Nc2ccc([N+](=O)[O-])cn2)cn1 89.6%
CCN(CC)c1ccc(S(=O)(=O)N2CCCCC2)cc1NC(=O)C1=COCCO1 99.6%
COc1ccc(C(=O)NC(=S)NNC(=O)c2c(-c3ccccc3)noc2C)cc1 102%
CCCCNc1c(-c2ccc(OC)c(Sc3ccc(OC)cc3)c2)nc2ccc(Cl)cn12 141%
CCCn1nc(C(=O)Nc2ccc3nc(C)sc3c2)c2ccccc2c1=O 102%
Cc1ccc2cccc(S(=O)(=O)N3CCN(c4ccccc4F)CC3)c2n1 110%
CC1(C)CC(=O)CC2(C1)NCC(c1ccccc1Cl)c1c2[nH]c2ccccc12 (stereo not given) 107%
COC(=O)c1ccc(N2CCOCC2)c(NC(=O)c2ccc(Br)o2)c1 84.3%
Cc1ccc(C(=O)CSc2ccccc2C(=O)O)cc1 104%
Cn1c(SCC(=O)Nc2cccc(NC(=O)c3cccs3)c2)nnc1-c1ccncc1 94.8%
Cc1cc(N)n2nc(-c3ccc(C(C)(C)C)cc3)cc2n1 77.9%
COc1cccc(NC(=O)COc2cccnc2[N+](=O)[O-])c1 94.7%
CCc1c(C)c2ccc(OC3CCCCC3=O)cc2oc1=O (stereo not given) 99.3%
COc1cccc(CCNC(=O)c2cccc(NC(=O)C3=C(C)OCCS3)c2)c1 93.6%
Cc1cc(C)nc(SCC(=O)c2ccc(Cl)cc2)n1 91.3%
Cc1cc(NC(=O)CCN2CCN(Cc3ccccc3)CC2)ccc1Br 83.3%
C=CCC1(CC=C)CCCN1C(=O)CC1C(=O)NCCN1Cc1ccccc1OC (stereo not given) 93%
CCC(C)n1[nH]c(=O)cc1N (stereo not given) 92.7%
Cc1ccc(C(=O)Nc2ccn(C)n2)cc1 101%
CCOc1ccc(-n2c(SC(C)C(=O)OC)nc3c(c2=O)SCC3)cc1 (stereo not given) 95.9%
O=C(/C=C/c1ccc(Cl)cc1Cl)c1cccnc1 99.4%
CNS(=O)(=O)c1cccc(C(=O)OCCCC(=O)c2ccccc2)c1 100%
COc1ccccc1C(=O)Nc1ccc(OCc2nnc3c4ccccc4c(C)nn23)cc1 102%
O=C(CC1N=C2c3ccccc3N=C(SCc3ccccc3Cl)N2C1=O)NCc1ccco1 (stereo not given) 97.5%
CCCC(=O)Nc1ncnc2c1ncn2[C@@H]1O[C@@H]2OP(=O)(O)OC[C@H]2[C@H]1OC(=O)CCC 103%
O=C(OC1CCOC1=O)c1cccc(S(=O)(=O)Nc2ccc(F)cc2)c1 (stereo not given) 95.1%
Cc1cc2ccccc2n1CCNC(=O)COc1ccc2ccccc2c1 112%
CC(=O)Nc1ccc(N2C(=O)CC(Sc3nccc(C)n3)C2=O)cc1 (stereo not given) 89.5%
O=S(=O)(c1ccc2ccccc2c1)N1CCN(S(=O)(=O)N2CCOCC2)CC1 87%
COc1ccc2c(c1)O/C(=C\c1ccccc1O)C2=O 108%
CCOc1ccc(NC(=O)CN(C)C(=O)COc2cccc(CC)c2)cc1OCC 100%
Cc1cccc(NC(=O)CSc2nnc(CCNC(=O)OC(C)(C)C)o2)c1C 95.1%
Cc1nnsc1C(=O)N/N=C/c1ccccc1Cl 106%
CN1CCCc2cc(C#N)c(=O)[nH]c21 105%
COc1cccc(CCNC(=O)COc2cccc3c2OC(C)(C)C3)c1 113%
CCCn1nc(C(=O)NNC(=O)CSCC(=O)Nc2cc(C)on2)c2ccccc2c1=O 91.7%
CCOc1ccc(NC(=S)NC(=O)/C=C/c2ccc(OC)cc2)c([N+](=O)[O-])c1 95.5%
Cc1ccc(C(=O)N2CCCC(c3ccccc3)=N2)cc1 107%
COc1ccc(Cn2c(-c3ccc(Cl)cc3)c[n+]3ccccc23)cc1 101%
CC(=O)Nc1ccc(S(=O)(=O)Nc2ccc(N3CCCCC3)cc2)cc1 105%
CCOc1ccc(/C=N/NC(N)=S)cc1 109%
CCn1c(=O)c([N+](=O)[O-])c(NCc2ccc3c(c2)OCO3)c2ccccc21 101%
Brc1ccc(Nc2c3c(nc4ncnn24)CCC3)cc1 103%

GFP response vs DMSO, active:
COC(=O)C[n+]1cccc2ccccc21 212%
O=C(NNC(=S)NC(=O)c1cn(-c2ccccc2)nc1-c1ccccc1)c1ccncc1 159%
O=C(Nc1ccccc1)c1nnsc1S(=O)(=O)c1ccc(Cl)cc1 187%
O=C(Nc1ccccc1C(F)(F)F)c1cc(-c2ccc(O)cc2)on1 151%
NC(N)=N/N=C/c1ccc(OCc2ccc(Cl)cc2Cl)cc1 160%
CC1CC2=C(CC1/C=N/NC(N)=S)C(C)(C)CCC2 (stereo not given) 154%
COc1ccc(CN2CN(C(C)C)CSC2=S)cc1 162%
O=C(c1ccc(Cl)c([N+](=O)[O-])c1)N1CCN(c2ccccc2)CC1 165%
C[n+]1ccc(/C=C/c2c[nH]c3ccccc23)cc1 214%
Clc1ccccc1CSc1nnc(-c2ccco2)c(-c2ccco2)n1 186%
Cc1cccc(C)c1NC(=O)C(Cl)C(=O)c1ccccc1 (stereo not given) 269%
O=C(/C=C/Sc1ncn[nH]1)c1ccc(Cl)cc1 219%

Source: PubChem BioAssay AID2023 (NMMLSC, 2009)
